From ChEMBL document CHEMBL4513216, “Probing the Open Global Health Chemical Diversity Library for Multistage-Active Starting Points for Next-Generation Antimalarials” (ACS Infect Dis, 2020)
The campaign covered roughly 69,000 compounds. About 8,600 (12%) showed an effect of 50% or more. The entries come from a sample that favours strong results as a whole.

These compounds were tested on Plasmodium berghei (assay: Screen against P. berghei liver stage (PbLuc), transformed with Luciferase, at 10uM). Conditions: tested at 10 uM.
Format: functional, HepG2
`O=C(NCCCc1ccncc1)C1CCCN(Cc2ccco2)C1` (stereo not drawn) gave an INHIBITION of 19.5%.
`Fc1ccccc1CN1CCCN(c2ccc3cc[nH]c3n2)CC1` showed an INHIBITION of 70.4%.
With `COCCN(Cc1cnn(C)c1)C(=O)C1COc2c(cccc2OC)C1` (stereo not drawn) the INHIBITION was 22.3%.
`Cc1cs/c(=N\C(=O)Cn2nc(N3CCC(C)CC3)ccc2=O)[nH]1` gave an INHIBITION of -6.73%.
`CC(C)c1ccc(C(CN)N2CCc3sccc3C2)cc1` (stereo not drawn) was tested, and the INHIBITION was 82.2%.
`Cc1ccc(N(CCC#N)C(=O)CN2CCCC2c2ccsc2)cc1` (stereo not drawn) gave an INHIBITION of 3.45%.
In the case of `CC(C)CNC(=O)c1cc(Br)c2c(c1)OCCO2`, the INHIBITION is reported as 51.8%.
For `COc1ccccc1CNC(=O)CN(C)C(C)c1nccs1` (stereo not drawn), the INHIBITION was -45.6%.
For `CCC(C)C(=O)Nc1ccc2oc(=O)n(CCN(C)C)c2c1` (stereo not drawn), the INHIBITION was 56%.
In the case of `Cc1cn2nc(N(C)C3CCCN(c4cccnn4)C3)sc2n1` (stereo not drawn), the INHIBITION is reported as 11.5%.
For `CC(C)COc1ccccc1CN(C)C(=O)c1cc(=O)[nH]c(=O)[nH]1`, the INHIBITION was 10.6%.
`c1cnc2c(c1)cc([C@H]1CCCO1)n2CCN1CCCC1` gave an INHIBITION of 17.1%.
With `Cc1cnc(C(=O)N2C[C@@H](NS(C)(=O)=O)[C@@H]3OCCC[C@@H]32)cn1` the INHIBITION was 35.7%.
With `Cc1cc(C)n2c(CCCNS(=O)(=O)c3cccs3)nnc2n1` the INHIBITION was 31.3%.
In the case of `CCCOC1CCCN(c2nc(CC)nc3c2cnn3C)C1` (stereo not drawn), the INHIBITION is reported as 7.77%.
Work on `CC(Cn1cncn1)NC(=O)NCc1csc(N(C)C)n1` (stereo not drawn) yielded an INHIBITION of 23.6%.
`Cc1ccc(CN2CCN(Cc3ccc4nonc4c3)CC2=O)cc1` was tested, and the INHIBITION was 5.78%.
Work on `CCN(Cc1cccc2c1OCO2)C(=O)Nc1cn[nH]c1` yielded an INHIBITION of -16%.
`COc1cc(C)ccc1OCC(=O)NS(=O)(=O)c1cccnc1` gave an INHIBITION of -16%.
`COc1cccc2c(=O)n(CCN3CCNCC3)cnc12` gave an INHIBITION of -109%.
Compound `CC(C)n1ccc2c(NC(=O)c3n[nH]c4c3CCC4)cccc21` has an INHIBITION of 76.9%.
For `CCC[C@@H]1CN(C(=O)c2cnc3ccccc3c2)C[C@H]1NS(C)(=O)=O`, the INHIBITION was 51.1%.
Work on `CNC(=O)c1cnc(C=Cc2cc(OC)c(O)c(OC)c2)s1` yielded an INHIBITION of 50%.
Compound `CCc1cnc(N2CC[C@H]3[C@@H]2CCC(=O)N3CC2CCOCC2)nc1` has an INHIBITION of 51.2%.
Work on `CS(=O)(=O)N1CCCN(c2nccn3cnnc23)CC1` yielded an INHIBITION of -39.2%.
Compound `Cc1[nH]ncc1CCCNC(=O)N1CCCC(c2nncn2C)C1` (stereo not drawn) has an INHIBITION of -29.8%.
`COCC1CN(C(=O)CNC(C)=O)Cc2ncnn2C1` (stereo not drawn) was tested, and the INHIBITION was 6.8%.
`c1ccc(-n2cc(CN3CCCCC3Cn3cncn3)nn2)cc1` (stereo not drawn) gave an INHIBITION of 0.914%.
With `CC1CCN(C(=O)c2occc2COc2cccc(C#N)c2)CC1` the INHIBITION was -122%.
`CC(C#N)CSc1ccccc1NCC(=O)NC(=O)NC(C)(C)C` (stereo not drawn) showed an INHIBITION of 61.3%.
`CN(Cc1cn2c(n1)CN(c1ncc(F)cn1)CC2)Cc1ccco1` showed an INHIBITION of 22.7%.
Work on `Oc1ccc(Cl)cc1CNCc1ccccc1C(F)(F)F` yielded an INHIBITION of 16.6%.
`Cc1nnc(NC(=O)CCc2c(C)nn3cnnc3c2C)s1` showed an INHIBITION of 16.6%.
For `CN(C)CCNC(=O)Cc1cccc(I)c1`, the INHIBITION was 1.75%.
`FC(F)(F)COc1ccc(CSCc2ccon2)cn1` gave an INHIBITION of 24%.
For `CC1CCN(CCNC(=O)c2ccn(-c3ccc(F)cc3)n2)CC1`, the INHIBITION was -43.5%.
`CC(C)N1CCN(C(=O)c2ccccc2NCc2cccnc2)CC1` was tested, and the INHIBITION was -9.31%.
`CCOCc1cc(CN2CCn3c(CO)nnc3C2)ccc1OC` was tested, and the INHIBITION was -38.2%.
In the case of `CS(=O)(=O)CCn1ccc(NC(=O)Cc2ccccc2F)n1`, the INHIBITION is reported as 21.2%.
Compound `Cc1nc(-c2ccsc2)ccc1C(=O)N(C)CC(F)(F)F` has an INHIBITION of -4.12%.
`CC(C)CC(N)C1=NC(=C2N=CN=N2)NO1` (stereo not drawn) was tested, and the INHIBITION was 37.7%.
Work on `Cc1cc(CN2CCC3(CC2)COC(COCC2CC2)C3)no1` (stereo not drawn) yielded an INHIBITION of 22.2%.
`O=C(N1CCOCC1)[C@@]12CCO[C@@H]1CCN(CC1CCCCC1)C2` gave an INHIBITION of 24.5%.
For `Cc1nc(NC2CCCC2)c2c(n1)c(C)nn2C`, the INHIBITION was 41.5%.
With `CC(C)CCNC(=O)c1c(-n2cnnn2)sc2c1CCCC2` the INHIBITION was 23.4%.
Compound `CCCN1CCN(C(=O)Nc2ccccc2Cl)[C@H]2CS(=O)(=O)C[C@H]21` has an INHIBITION of -32.9%.
With `O=C1N(c2ccsc2)CCC12CCCN(Cc1ccccn1)C2` (stereo not drawn) the INHIBITION was -6.23%.
For `O=C(NCc1ccco1)[C@@]12CCO[C@@H]1CCN(Cc1ccccn1)C2`, the INHIBITION was -34.7%.
`COc1ccc(-n2cc(CNC(=O)c3cscn3)nn2)cc1` showed an INHIBITION of -27.3%.
In the case of `CN(Cc1nccn1CC(F)(F)F)C(=O)c1cccc(N(C)C)c1`, the INHIBITION is reported as -15.7%.
`O=C(c1ccco1)N1CC[C@@H]2O[C@@H](COCCN3CCCC3)CC[C@@H]21` showed an INHIBITION of 83.5%.
`CCS(=O)(=O)N1CCc2cc(C(=O)NC)c(NCC(C)C)nc2CC1` was tested, and the INHIBITION was -9.02%.
For `CC(Cn1cccn1)NCc1csc2c1CCCC2` (stereo not drawn), the INHIBITION was 46.6%.
Work on `Cn1c2c(ccc1=O)CC(NC(=O)c1ccsc1)CC2` (stereo not drawn) yielded an INHIBITION of 49.4%.
`COc1ccc(-n2cnnc2SCC(=O)NC(C)C)cn1` gave an INHIBITION of 64.5%.
For `O=S(=O)(NC1CCOC1)c1ccc(C(F)(F)F)nc1` (stereo not drawn), the INHIBITION was 34.5%.
Compound `Cc1nnc(SCCNc2cc(C3CC3)ncn2)s1` has an INHIBITION of 4.52%.
In the case of `CC(C)N(C)C(=O)c1ccc(CNc2cncc(Cl)n2)cc1`, the INHIBITION is reported as 32.9%.
`CCCc1nc(C(C)(C)NC(=O)C2CC(=O)N(C3CC3)C2)no1` (stereo not drawn) gave an INHIBITION of 40%.
Compound `Cc1cc(C)c2cc(CNC3CCCCC3)c3nn(C)c(=O)n3c2c1` has an INHIBITION of 73.8%.
`Cc1ccc(C(=O)N2CCOCC3(CCN(C4CCOCC4)C3)C2)o1` (stereo not drawn) was tested, and the INHIBITION was 14.1%.
With `Cc1nn(CC(=O)N(C)Cc2nncn2C(C)C)c(=O)c2ccccc12` the INHIBITION was -7.27%.
For `CCS(=O)(=O)N1C[C@@H]2C[C@H](C(=O)N(C)C)[C@H](C1)O2`, the INHIBITION was 22.2%.
